Screening results: PubChem, National Center for Advancing Translational Sciences (NCATS)
TDP1 cell noCPT: qHTS for Inhibitors of human tyrosyl-DNA phosphodiesterase 1 (TDP1): qHTS in cells in absence of CPT | Potency, µM (highest dose often 46.2 µM), inactives show top-dose activity change, negative = growth inhibition, hits mostly inhibitors | DT40 Tdp1-/- hTDP1 cells, no CPT, ATP luminescence, 48 h | actives 15% (n = 420,000) | AID 686978, 2013; also: nearly all actives have a fitted effect of over 55% in size
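Chicken DT40 Tdp1-/- cells stably complemented with human TDP1 were seeded at 400 cells/well with DMSO in place of 20 nM camptothecin. After compound pinning, cells grew at least 48 hr at 37 °C; viability read by CellTiter-Glo luminescence.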
VP16 counter: VP16 counterscreen qHTS for inhibitors of ROR gamma transcriptional activity. Drosophila S2 Gal4-VP16 UAS-luciferase, luminescence, 20 h. Potency, µM (doses to about 53.6 µM), inactives show at the top dose activity, negative = inhibition, most hits filed as inhibitors. actives 3.5% (n = 310,000). AID 2546, 2010;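 also: Gal4-VP16 expression switched on by copper sulfate through the metallothionein promoter; nearly all actives have a fitted effect of over 50% in size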
ELG1 repair inh: qHTS screen for small molecules that inhibit ELG1-dependent DNA repair in human embryonic kidney (HEK293T) cells expressing luciferase-tagged ELG1; HEK293T ELG1-luciferase reporter, luminescence, 16 h; DNA damage induced by 5-fluorouridine; Potency, µM (series often up to 46.1 µM), for inactives: top-dose activity change, negative = inhibition, hits mostly inhibitors; actives 2.3% (n = 330,000); AID 504467, 2011; also: nearly all actives have a fitted effect of over 55% in size
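Step one: seed 2,000 cells per well. Step two: pin-transfer compound or DMSO alongside 5-fluorouridine. Step three: incubate 16 hr, 37 °C, 5% CO2. Step four: add ONE-Glo, wait 30 min, read luminescence.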
RORgamma inh: qHTS for inhibitors of ROR gamma transcriptional activity. Nuclear receptor ROR-gamma (Mus musculus), P51450. Drosophila S2 Gal4-RORgamma UAS-luciferase reporter, 20 h. Potency, µM (titrated, usually from 53.6 µM), without a hit: at the top dose activity change, negative = inhibition, hits mostly inhibitors. actives 5.4% (n = 310,000); also: nearly all actives have a fitted effect of over 60% in size
Target sequence (P51450 whole entry, looked up, the tested form may be a part): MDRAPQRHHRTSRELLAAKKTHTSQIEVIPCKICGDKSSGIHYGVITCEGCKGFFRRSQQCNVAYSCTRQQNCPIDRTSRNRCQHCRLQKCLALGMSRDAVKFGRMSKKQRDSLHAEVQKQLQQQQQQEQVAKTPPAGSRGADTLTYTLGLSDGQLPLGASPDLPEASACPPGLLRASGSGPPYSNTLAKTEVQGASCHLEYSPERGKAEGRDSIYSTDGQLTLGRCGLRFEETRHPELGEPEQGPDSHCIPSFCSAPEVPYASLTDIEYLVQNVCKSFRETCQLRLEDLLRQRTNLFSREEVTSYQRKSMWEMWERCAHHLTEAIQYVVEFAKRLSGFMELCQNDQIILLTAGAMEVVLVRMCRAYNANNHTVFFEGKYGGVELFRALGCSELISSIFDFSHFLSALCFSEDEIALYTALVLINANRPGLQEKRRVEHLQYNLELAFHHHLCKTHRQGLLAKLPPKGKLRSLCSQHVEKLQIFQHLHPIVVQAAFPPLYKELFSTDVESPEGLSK
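ROR gamma transcriptional activity was tracked as Gal4-UAS luciferase output in stably transfected Drosophila Schneider cells, with compound added 1 hr before 700 uM copper sulfate induction and a 20 hr ambient-temperature incubation.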
12-LOX inh: Primary qHTS assay for inhibitors of human arachidonate 12S-lipoxygenase (ALOX12): Round 2 | Polyunsaturated fatty acid lipoxygenase ALOX12 (Homo sapiens), P18054 | purified 12hLO, xylenol orange hydroperoxide absorbance | Potency, µM (highest dose often 108 µM), for inactives: at the highest dose activity change, negative = inhibition, most hits filed as inhibitors | actives 1.1% (n = 580,000) | AID 1671190, 2021
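Hydroperoxide product was detected by ferrous iron/xylenol orange as the 573 to 405 nm absorbance ratio. Arachidonic acid at 40 uM (final) was turned over for 30 min at room temperature by 150 nM human 12hLO, pH 7.0 Hepes buffer, after 15 min compound preincubation.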
TDP1 cell CPT: qHTS for Inhibitors of human tyrosyl-DNA phosphodiesterase 1 (TDP1): qHTS in cells in presence of CPT; chicken DT40 Tdp1-/-;hTDP1 cells + 20 nM CPT, ATP luminescence, 48 h; Potency, µM (highest dose often 46.2 µM), for inactives: top-dose activity change, negative = growth inhibition, usual class: inhibitors; actives 12% (n = 420,000); also: nearly all actives have a fitted effect of over 55% in size
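Chicken DT40 Tdp1-/- cells complemented with human TDP1, 400 cells/well, exposed to compounds plus 20 nM camptothecin for at least 48 h at 37 C; viability read as ATP content by CellTiter-Glo luminescence.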
* = called active by the depositor; u = inconclusive; x = no result shown; [ ] = another dose, or the depositor's remark. A selection: hits, their analogues and other compounds. The true share with any hit is near 15%. Calls follow the shape of the dose curve; as a rule, active = well fitted curve in the direction sought with a large enough effect; inconclusive = small, poorly fitted or top-dose-only effect, or another doubt; inactive = no such curve, though single readings can be large; an effect the other way counts as inactive or inconclusive. % is scaled to controls: 0 for no effect and ±100 for the full control effect; potency is read from the fitted curve at half-maximal effect.

SMILES | TDP1 cell noCPT | VP16 counter | ELG1 repair inh | RORgamma inh | 12-LOX inh | TDP1 cell CPT
Cc1nc(C)c(-c2csc(Nc3ccc(C(=O)O)c(O)c3)n2)s1 | -12.5% | -2.0% | -0.3% | u | -13.1% | -2.8%
O=C(NC[C@H]1Cn2c(-c3ccccc3)cnc2CO1)c1ccccc1 | x | x | x | x | 17.0%[176 µM] | x
COc1ccc(NC(=O)Nc2nnc(N3CCCCCC3)s2)cc1 | u | x | x | x | -17.5% | u
COc1ccc(-c2nc(NC(C)=O)sc2-c2ccc(OC)cc2)cc1 | -27.4% | -16.5% | u | -37.6% | 10.8% | 0.6%
O=C(O)CCC(=O)OCCCc1ccccc1 | x | x | x | x | 3.2% | x
Nc1nc2ccccc2n1S(=O)(=O)c1ccc(Cl)cc1 | u | x | x | x | 4.3% | u
Nc1nc2ccccc2cc1C(=O)NCCCCc1ccccc1 | 1.64µM* | x | x | x | x | 2.06µM*
O=C(Cn1c2c(c(=O)n1Cc1ccccc1)CCN(Cc1ccccc1)C2)N1CCC(c2ccccc2)CC1 | x | x | x | x | 8.9% | x
COc1ccccc1Nc1nc(N)nc(CN2CC(C)CC(C)C2)n1 (centres undefined) | -2.0% | -0.6%[10 µM] | -14.2% | 8.91µM* | 0.0% | 12.4%
O=C(C[C@@H]1CCNC[C@@H]1Cc1cc(CN2CCCCC2)on1)N1CCCCC1 | x | x | x | x | -3.4%[176 µM] | x
NS(=O)(=O)c1ccc(CCNC(=O)c2ccc(Cl)nc2)cc1 | 1.3% | -3.4% | 13.4% | -2.2% | x | -3.7%
COCCN(CCOC)C(=O)c1cccc(C#N)c1 | x | x | x | x | 4.5% | x
Cc1cccc(CNc2nc(-c3ccccc3CN(C)C)nc3ccccc23)c1 | 5.17µM* | u | x | 22.4µM* | u | 13µM*
O=S(=O)(c1ccc(NC(=S)N2CCN(c3ccccc3F)CC2)cc1)N1CCOCC1 | 18.4µM* | u | 23.1µM* | -70.4% | -0.2% | u
CC(=O)N1c2ccc(S(=O)(=O)N(C)Cc3ccccc3)cc2CC1C (centres undefined) | 20.6µM* | 0.7% | u | 23.0% | 7.7% | -19.9%
Cc1cccc(C2=NC(C(F)(F)F)(C(F)(F)F)c3c(n(-c4ccc(F)cc4)c(=O)[nH]c3=O)N2)c1 | 16.4µM* | -29.9% | 9.2µM* | u | -2.6% | 20.6µM*
COc1cccc(-c2cc3nc(-c4ccccc4)cc(N4CCN(C(=O)c5ccoc5)CC4)n3n2)c1 | 5.17µM* | x | x | x | -13.1% | 7.31µM*
N#CC(C(=O)OC1CCCCC1)c1nc2ccccc2nc1N1CCCCC1 (centres undefined) | x | 1.6% | 2.4% | 0.1% | -5.4% | x
COc1ccc(Nc2nnc(-c3ccc(C(=O)NCCO)cc3)c3ccccc23)cc1 | 6.51µM* | -20.0% | -20.3% | 12.7% | 3.4% | 3.26µM*
COc1ccc(NC(=O)c2oc3ccc(S(=O)(=O)N(C)C4CCCCC4)cc3c2C)cc1Cl | 5.8µM* | x | x | x | -20.3% | 9.2µM*
COc1cc(OC)c2c(-c3ccccc3)cc(=O)oc2c1C(CCN1CCCC1)c1ccc2c(c1)OCO2 (centres undefined) | u | u | 24.1% | u | 14.2% | u
CCc1cc2c3c(c1)C1(C(=O)N3C(C)(C)C=C2C)C(C#N)=C(N)Oc2[nH]c(=O)[nH]c(=O)c21 (centres undefined) | 3.26µM* | u | u | -41.7% | 0.0% | 3.26µM*
Cc1ccc(C(=O)NNC(=S)NC(=O)c2ccccc2)cc1 | 16.4µM* | x | x | x | 0.3% | 18.4µM*
Cn1c(=O)c2c(nc(NCc3ccco3)n2C)n(C)c1=O | -42.2% | 8.4% | 2.2% | -0.7% | -12.7% | -21.2%
Cc1ccc(OCC(=O)N(Cc2ccco2)Cc2ccc(C)o2)cc1 | 16.4µM* | x | x | x | -14.1% | 16.4µM*
SMILES | TDP1 cell noCPT | VP16 counter | ELG1 repair inh | RORgamma inh | 12-LOX inh | TDP1 cell CPT
COCOCCn1cc(CN2CCS(=O)(=O)N(Cc3ccc(-c4ccc(Cl)cc4)cc3)C(C)C2=O)nn1 (centres undefined) | 20.6µM* | x | x | x | -3.5% | 23.1µM*
CCc1ccc(OCCNC(=O)c2ccco2)cc1 | -8.9% | 0.3% | u | 29.4% | 1.7% | -19.0%
Cn1cnnc1Sc1cc(N2CCN(S(=O)(=O)c3ccc4ccccc4c3)CC2)ccc1[N+](=O)[O-] | u | 2.0% | 7.7% | 41.2% | 13.5% | u
CC1(C)CC(=O)C=C(c2ccc(-c3ccc(S(C)(=O)=O)cc3)cc2)C1=O | 11.6µM* | x | x | x | u | 20.6µM*
COc1cc(F)ccc1-c1cnc2n[nH]c(-c3ccccc3)c2n1 | x | x | x | x | 1.6%[176 µM] | x
CCCCn1cnc2c1c(=O)n(CC(=O)Nc1cc(F)ccc1C)c(=O)n2CCCC | x | x | x | x | 1.6% | x
O=C(CN1CCN(Cc2ccccc2)CC1)Nc1cccc(Cl)c1Cl | 20.6µM* | x | x | x | -6.0% | u
COc1cc(/C=N/NC(=O)COc2cc(C)cc(C)c2)ccc1OS(=O)(=O)c1ccc(C)cc1 | 6.51µM* | -2.0% | u | -13.7% | -0.6% | 16.4µM*
Cc1ccc(S(=O)(=O)N2CCN(S(=O)(=O)c3ccc(C)cc3)C2c2ccccc2)cc1 | u | -11.2% | -17.9% | -10.7% | 6.2% | 17.8µM*
CC(C)CNC(=O)c1cccc(NC(=O)COc2ccc([N+](=O)[O-])cc2)c1 | 23.1µM* | 4.0% | 20.6µM* | u | -5.2% | 13µM*
CCc1nc2ccc(C(=O)NCCOc3ccc(OC)cc3)cn2c1N(C)Cc1cccs1 | u | x | x | x | 4.2% | u
COc1cc(C)ccc1OCc1cc(C(=O)N2C[C@H]3CC[C@H]2C3)no1 | 10.4% | -4.9% | 12.7% | 36.3% | -18.6% | -3.4%
Cc1ccccc1SCC(=O)Nc1cc(S(=O)(=O)N2CCOCC2)ccc1N1CCOCC1 | u | 3.9% | u | u | 11.6% | 16.4µM*
CC(=O)Nc1ccc(Nc2nnc(-c3ccc(O)cc3)c3ccccc23)cc1 | -0.2% | -2.2% | -22.8% | -7.8% | -14.7% | -2.6%
CCOc1ccc(NC(=O)Cn2sc3nc(C)cc(C)c3c2=O)cc1 | 2.59µM* | 11.2µM* | 1.1% | u | x | 2.06µM*
